According to ChEMBL document CHEMBL3433997, “St. Jude Leishmania screening dataset” (2016):

Experiments:
Assay type in all cases: functional
[1] = molecular target: Solute carrier family 2, facilitated glucose transporter member 1 (Homo sapiens) (UniProt P11166); assay: ST_JUDE_LEISH: Cytotoxicity at 2uM final concentration against transgenic Leishmania Mexicana promastigotes LmGLUT1 that are glucose transport deficient and complemented with the human glucose transporter GLUT1. Activity is measured by DNA content using SYBR green in vitro
Sequence of Solute carrier family 2, facilitated glucose transporter member 1 (Homo sapiens) (P11166 whole entry): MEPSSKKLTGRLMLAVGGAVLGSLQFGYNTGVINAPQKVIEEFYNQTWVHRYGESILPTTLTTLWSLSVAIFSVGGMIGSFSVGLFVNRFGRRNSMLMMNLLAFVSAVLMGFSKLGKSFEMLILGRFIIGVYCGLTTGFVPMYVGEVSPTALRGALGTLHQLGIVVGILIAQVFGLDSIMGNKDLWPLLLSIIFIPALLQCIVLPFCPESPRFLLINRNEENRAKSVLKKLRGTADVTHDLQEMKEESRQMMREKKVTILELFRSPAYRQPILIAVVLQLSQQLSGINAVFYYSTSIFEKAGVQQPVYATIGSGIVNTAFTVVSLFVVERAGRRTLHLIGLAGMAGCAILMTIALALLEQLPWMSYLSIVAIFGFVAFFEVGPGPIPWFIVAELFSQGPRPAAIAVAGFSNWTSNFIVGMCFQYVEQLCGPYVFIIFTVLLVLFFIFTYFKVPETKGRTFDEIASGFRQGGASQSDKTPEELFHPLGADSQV

[2] = molecular target: Hexose transporter 1 (Plasmodium falciparum) (UniProt O97467); assay: ST_JUDE_LEISH: Cytotoxicity at 2uM final concentration against transgenic Leishmania Mexicana promastigotes LmPfHT that are glucose transport deficient and complemented with the Plasmodium falciparum hexose transporter. Activity is measured by DNA content using SYBR green in vitro
[3] = molecular target: Glucose transporter (Leishmania mexicana) (UniProt O61059); assay: ST_JUDE_LEISH: Cytotoxicity at 2uM final concentration against transgenic Leishmania Mexicana promastigotes LmGT2 that are glucose transport deficient and complemented with the L. Mexicana glucose transporter 2. Activity is measured by DNA content using SYBR green in vitro

## FC(F)(F)c1ccc2[nH]c(-c3ccc(-c4cccc(CN5CCN(CCN6CCOCC6)CC5)c4)cc3)nc2c1
[1]
  inhibition: 1.77%
[2]
  inhibition: 3.69%
[3]
  inhibition: 2.25%

## CCOC(=O)c1ccc(NC(=O)NCCCC2CCCN(CCCCCNC(=O)/C=C/c3ccc(Cl)c(Cl)c3)C2)cc1 (stereo unspecified)
[1]
  inhibition: 1.46%
[2]
  inhibition: 1.66%
[3]
  inhibition: 0.52%

## CCc1ccc(CN2CCC(CNC(=O)c3cc(-c4ccccc4F)cs3)C2)cc1 (stereo unspecified)
[1]
  inhibition: 1.55%
[2]
  inhibition: -3.47%
[3]
  inhibition: 1.83%

## COc1ccc2nccc(N(C)CC3(O)CCN(CCc4ccc5c(c4)OCCO5)CC3)c2n1
[1]
  inhibition: 0.49%
[2]
  inhibition: 0.73%
[3]
  inhibition: 2.16%

## O=C(C=Cc1ccc(Cl)c(Cl)c1)NCCCCCN1CCC(CCCNC(=O)c2ccc3c(c2)OCO3)CC1
[1]
  inhibition: 4.5%
[2]
  inhibition: 4.24%
[3]
  inhibition: -3.71%

## Cn1nc(-c2ccc(NC(=O)Nc3cc(C(F)(F)F)ccc3F)cc2)c2cnc(NCCCCN3CCCC3)nc21
[1]
  inhibition: 3.73%
[2]
  inhibition: 4.39%
[3]
  inhibition: 4.25%

## COc1ccc(-c2ccnc(-c3cccc(-c4ccccn4)n3)c2)cc1
[1]
  inhibition: 7.03%
[2]
  inhibition: 24.9%
[3]
  inhibition: 2.98%

## c1ccc2[nH]c(-c3ccc(-c4ccc(CNC5CC5)cc4)s3)nc2c1
[1]
  inhibition: 0.93%
[2]
  inhibition: 0.48%
[3]
  inhibition: -2.14%

## O=C(NCC1CC1)C1CCN(C(c2ccccc2)c2ccc(Cl)c(Cl)c2)CC1 (stereo unspecified)
[1]
  inhibition: -0.49%
[2]
  inhibition: 1.49%
[3]
  inhibition: 0.06%

## O=S(=O)(c1cccc(C(F)(F)F)c1)N1CCC(CO)(Cc2cccc(C(F)(F)F)c2)CC1
[1]
  inhibition: 9.13%
[2]
  inhibition: 6.86%
[3]
  inhibition: 7.55%

## Cc1ccc(NC(=O)c2c(C)noc2-c2snnc2C)cc1
[1]
  inhibition: 3.24%
[2]
  inhibition: 4.05%
[3]
  inhibition: 3.02%

## O=C(Nc1cccc(-c2ccc(-c3nc4cc(F)ccc4[nH]3)cc2)c1)Nc1ccc(Cl)c(Cl)c1
[1]
  inhibition: 5.5%
[2]
  inhibition: 2.93%
[3]
  inhibition: 5.84%
